Screen size: about 5,500 compounds; about 2,000 (36%) were called active. Roughly 18% stayed inconclusive and do not appear here. Rule as the data show it: active = normalized growth mostly below about 0.91 (no sharp cut-off); inconclusive = no clear call, values can overlap the other calls; inactive = mostly above about 0.92. Some of the results follow.
Assay: chemical genetic growth profiling, strain panel (AID 1159580);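 also: tested at 20 µM; growth read once vehicle control cultures reached saturation at 30 °C; 1 = growth at the plate median or of vehicle wells; lower values mean less growth of the strain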
Settings: S. cerevisiae deletion strains, growth OD

Measured: normalized growth

CCOC(=O)CNc1ccc(Cl)c(Cl)c1
inactive: locus YAL013W, strain DEP1, hits give low values 0.949 | locus YBR229C, strain ROT2, hits give low values 0.969 | locus YCL061C, strain MRC1, hits give low values 0.977 | locus YDL101C, strain DUN1, hits give low values 0.974 | locus YDR150W, strain NUM1, hits give low values 0.967 | locus YEL061C, strain CIN8, hits give low values 0.986 | locus YGR078C, strain PAC10, hits give low values 0.958 | locus YGR229C, strain SMI1, hits give low values 0.998 | locus YHR030C, strain SLT2, hits give low values 0.746 | locus YHR087W, strain rtc3, hits give low values 0.978 | locus YJL187C, strain SWE1, hits give low values 0.973 | locus YJR043C, strain POL32, hits give low values 0.974 | locus YJR075W, strain HOC1, hits give low values 0.927 | locus YLR039C, strain RIC1, hits give low values 0.971 | locus YLR058C, strain SHM2 (second series), hits give low values 0.97 | locus YLR085C, strain ARP6, hits give low values 0.876 | locus YLR262C, strain YPT6, hits give low values 0.975 | locus YML094W, strain GIM5, hits give low values 0.973 | locus YMR219W, strain ESC1, hits give low values 0.974 | locus YMR263W, strain SAP30, hits give low values 0.946 | locus YMR307W, strain GAS1, hits give low values 0.986 | locus YNL153C, strain GIM3, hits give low values 0.962 | locus YNL298W, strain CLA4 (second series), hits give low values 0.931 | locus YNL322C, strain KRE1, hits give low values 0.971 | locus YNR030W, strain Alg12, hits give low values 0.995 | locus YPL055C, strain LGE1, hits give low values 0.87 | locus YPL241C, strain CIN2, hits give low values 1 | locus YPR135W, strain CTF4, hits give low values 0.906
